# From ChEMBL document CHEMBL3988442, “University of Dundee, Small-Polar-MMV Screening Library” (2021)
# Out of some 69,000 compounds screened, about 1,000 (1.4%) showed an effect of 50% or more. The sample as a whole holds a higher share of strong results than the screen did.
# Test system: Leishmania donovani
# Assay: Leishmania intramacrophage assay
# Type: functional, organism-based
# Parameters: scale not given: in the data most compounds retested in dose-response had high values
Compound,"Percent Effect (30.3 µM, […]) [%]","Percent Effect (30 µM, 30.03 µM) [%]"
COc1ccccc1CC(=O)N1C[C@H]2CC[C@@H]1CN(Cc1cscn1)C2,-17.19,–
c1ccc(CN2C[C@@H]3OCCN(c4cccnc4)[C@@H]3C2)nc1,55.81,–
O=C(O)C(F)(F)F.O=C(O)C(F)(F)F.c1ccc(CN2CCN3C[C@H](Oc4cncnc4)C[C@H]3C2)nc1,2.199,–
COc1ncccc1CN1C[C@H]2CCN(c3ncccn3)C[C@H]2C1.O=C(O)C(F)(F)F,28.82,–
COCC(=O)N1CCC2(CCN(Cc3cccnc3)C2)CC1.O=C(O)C(F)(F)F.O=C(O)C(F)(F)F,22.03,–
O=C(C1CCOC1)N1CCC2(CCNCC2)C1 (stereo not drawn),11.74,–
O=C(O)C(F)(F)F.c1cncc(N2CCO[C@H]3CN(CC4CCOC4)C[C@H]32)c1 (stereo partly drawn),31.71,–
Cc1noc(C)c1CN1C[C@H]2CN(Cc3cccc(F)c3)C[C@H]2C1.O=C(O)C(F)(F)F.O=C(O)C(F)(F)F,50.84,–
CN1[C@H]2CC[C@@H]1CN(c1cc(Sc3cccs3)nc(N)n1)CC2,2.015,–
CN(C)C[C@H]1C[C@@H]2CN(Cc3ccoc3)C[C@@H]2O1.O=C(O)C(F)(F)F.O=C(O)C(F)(F)F,4.803,–
N#Cc1ccc(N2CCC(OC3CCOCC3)CC2)cc1Cl,58.7,–
CN1CCCCC1c1cncc(Cl)n1.Cl (stereo not drawn),9.533,–
CCCN1CC[C@@H]2OC[C@H](C(=O)Nc3cccnc3)C[C@@H]2C1.O=C(O)C(F)(F)F.O=C(O)C(F)(F)F,21.37,–
CN1CC[C@@H]2OC[C@H](C(=O)N(C)Cc3ccccn3)C[C@@H]2C1.O=C(O)C(F)(F)F.O=C(O)C(F)(F)F,55.09,–
Fc1cccnc1O[C@@H]1CN(Cc2ccco2)[C@@H]2CCCO[C@@H]21.O=C(O)C(F)(F)F.O=C(O)C(F)(F)F,0.2133,–
O=C(O)C(F)(F)F.O=C(O)C(F)(F)F.O=C(O)C(F)(F)F.c1cncc(CN2CCO[C@H]3[C@H](OCCN4CCCC4)CC[C@@H]32)c1,-1.777,–
c1ccc(CCN2C[C@@H]3OCCN(c4ncccn4)[C@@H]3C2)cc1,6.788,–
Cc1cc(CN2C[C@@H]3COC[C@]3(CNC(=O)c3ccno3)C2)no1,–,11.65
O=C(O)C(F)(F)F.c1ccc(NC[C@@H]2CCC[C@@H]3CN(Cc4cccnc4)C[C@@H]32)nc1,38.85,–
Cc1ccc(NC(=O)N2CCC(CO)(Nc3ccccc3)CC2)cc1,64.38,–
Cc1cccc(CN2C[C@H](OCc3ccccn3)[C@H]3COC[C@H]32)n1.O=C(O)C(F)(F)F.O=C(O)C(F)(F)F,10.8,–
CNC(C)Cc1ccccc1Sc1ccc(O)cc1.Cl (stereo not drawn),66.06,–
c1ccc(N2CCCC3(CCN(Cc4nccs4)C3)C2)nc1 (stereo not drawn),–,40.77
Cl.Cl.c1cncc(COC[C@@H]2CCC[C@@]23CNCCO3)c1,73.99,–
Cl.O=C1CC2(CCCNC2)C(=O)N1Cc1ccccc1 (stereo not drawn),–,10.36
CCCn1nc(C)c(-c2cncn2CC2(N(C)C)CCC(C)CC2)c1C (stereo not drawn),1.091,–
Fc1cnc(N2CCO[C@H]3CN(CC4CCCCC4)C[C@H]32)nc1.O=C(O)C(F)(F)F,-16.59,–
Cc1noc(C)c1CN1CCCC2(CCN(C(=O)NC3CC3)C2)C1.O=C(O)C(F)(F)F (stereo not drawn),–,17.52
